GLP1R cytotox: cytotoxicity counter-screen for GLP-1 receptor inverse agonists; HEK293 cAMP-luciferase reporter cells, luminescence, 24 h; Potency, µM (top dose mostly 38.3 µM), for inactives: at the top dose activity change, negative = inhibition, actives largely listed as inhibitors; 0.13% of 410,000 active;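 also: loss of luciferase light is scored as toxicity; % is scaled to controls: 0 for no effect and ±100 for the full control effect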
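To flag toxic compounds, the library was rerun on cells for 24 hr at 37 deg C and 5% CO2. Viability-linked luminescence was captured 12 min after adding luciferase detection reagent.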
Mito fusion yeast: inhibitors of mitochondrial division or activators of mitochondrial fusion | S. cerevisiae fusion-defective mutant growth rescue, CellTiterGlo 48 h | AID 485298 | 0.23% of 320,000 active | Potency, µM (series often up to 46.1 µM), for the others: at the highest dose growth rescue (activation), hits mostly activators; also: % of control where 0% means no effect; nearly all actives have a fitted effect of over 45% in size
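Compounds are tested for their ability to restore growth of mitochondrial fusion-defective yeast strains at non-permissive 37C in YPEG medium over 48 hours. Viability is quantified by luciferase luminescence.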
GLP-1R inv ag: inverse agonists of human GLP-1 receptor | 1.6% of 410,000 active | AID 624417 | HEK293 GLP-1R CRE-luciferase, luminescence, 24 h; GLP-1R form is constitutively active | Potency, µM (titrated, usually from 38.3 µM), without a hit: at the highest dose activity change, negative = inhibition, most hits filed as inhibitors; also: % is scaled to controls: 0 for no effect and ±100 for the full control effect; nearly all actives have a fitted effect of over 55% in size
Target sequence (P43220 whole entry, looked up): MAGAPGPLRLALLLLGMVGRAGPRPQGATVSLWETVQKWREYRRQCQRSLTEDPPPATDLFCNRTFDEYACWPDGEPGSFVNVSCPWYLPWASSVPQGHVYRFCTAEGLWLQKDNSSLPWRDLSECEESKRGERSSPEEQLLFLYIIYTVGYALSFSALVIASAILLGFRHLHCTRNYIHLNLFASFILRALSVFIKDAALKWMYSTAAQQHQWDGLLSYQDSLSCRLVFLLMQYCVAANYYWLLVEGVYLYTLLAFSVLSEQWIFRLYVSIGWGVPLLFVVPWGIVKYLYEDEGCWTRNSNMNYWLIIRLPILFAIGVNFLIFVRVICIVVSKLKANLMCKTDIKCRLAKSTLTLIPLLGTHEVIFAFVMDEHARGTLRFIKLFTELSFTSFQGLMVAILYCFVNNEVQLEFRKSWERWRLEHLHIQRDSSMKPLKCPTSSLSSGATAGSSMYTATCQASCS
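Stable HEK293 clone (constitutively active GLP-1R + cAMP-response luciferase); 200 cells/uL plated, 12 h pre-culture, compound 24 hr, 37 deg C/5% CO2; detection reagent 12 min RT; luminescence.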
BRCA1 expr act: activators of BRCA1 expression. MCF7-BRCA1-FFLuc reporter, luminescence, 48 h; response scale: scaled: vehicle 0%, 10 µM genistein 100%. Potency, µM (titrated, usually from 46.1 µM), inactives show at the highest dose activation, usual class: activators. 1.1% of 380,000 active. AID 624202; also: nearly all actives have a fitted effect of over 80% in size
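MCF7-BRCA1-FFLuc cells, 2000/well in phenol-red-free MEM, attached 2 h then treated 48 h at 37 C. Luciferase luminescence read 15 min after reagent; normalized to genistein maximum activation (10microM) and DMSO, concentration-response fitted.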
GLP-1R agonist: activates the human GLP-1 receptor | P43220 | HEK293 GLP-1R CRE-luciferase, luminescence, 4-6 h; cells express a hypersensitive GLP-1R form | Potency, µM (series often up to 45.6 µM), without a hit: top-dose activation, most hits filed as activators | 0.007% of 380,000 active | AID 624172; also: % of control where 0% means no effect
Active calls of the source: *; ? = inconclusive; / = no result shown. Only some compounds are listed: those with a hit (about 2.8% of all), similar ones and a draw of the others. Calls follow the shape of the dose curve; as a rule, active = well fitted curve in the direction sought with a large enough effect; inconclusive = small, poorly fitted or top-dose-only effect, or another doubt; inactive = no such curve, though single readings can be large; an effect the other way counts as inactive or inconclusive. Potency is read from the fitted curve at half-maximal effect.

SMILES	GLP1R cytotox	Mito fusion yeast	GLP-1R inv ag	BRCA1 expr act	GLP-1R agonist
CCn1c(C)cc(C(=O)CN2C(=O)c3ccccc3S2(=O)=O)c1C	-18%	11%	?	-86%	-59%
O=C1OCCN1C(=O)[C@H]1[C@H](c2ccc(F)cc2)C(c2cccc(Cl)c2)=NN1c1ccc(Br)cc1	397%	/	8.9µM*	-49%	-4%
Cc1cc(Cl)ccc1OCc1nnc(-c2ccccc2C)o1	8%	0%	8%	10µM*	-3%
Cc1cc(C)c(NC(=O)C(C)n2nnc3sc(-c4ccccc4)cc3c2=O)c(C)c1 (configuration not stated)	7%	/	6%	/	/
CCNc1nc(N)nc(Oc2ccc(OCc3ccccc3)nn2)n1	7%	1%	39%	13%	11%
COc1cccc(NC(=O)CN(C)C(=O)c2cc(-c3ccco3)nc3ccccc23)c1	-7%	0%	-26%	-3%	17%
CCCOc1ccc(/C(O)=C2/C(=O)C(=O)N(CCN3CCOCC3)C2c2ccccc2)cc1 (configuration not stated)	7%	/	1%	-2%	-1%
CCOc1ccc(S(=O)(=O)N2CCc3cc(OC)c(OC)cc3C2)cc1	-1%	?	-2%	-27%	3%
O=C(CCC1CCCC1)N1CCc2c([nH]c3ccccc23)C1c1ccc(F)cc1 (configuration not stated)	-1%	/	?	/	/
O=C(NCc1cccs1)Nc1ccc2c(c1)OCO2	-3%	-5%	8%	10µM*	8%
COC(=O)c1[nH]c2ccc(C)cc2c1NC(=O)CN1CCN(c2ccccc2)CC1	?	?	10µM*	-70%	0%
CCn1c(SCc2ccccc2)nnc1C1CCCCC1	1%	-10%	4µM*	-24%	13%
O=C(NCC(c1ccco1)N1CCCCC1)c1ccc(COc2ccc(Cl)cc2)cc1 (configuration not stated)	-27%	/	2.8µM*	-49%	12%
O=C(NNc1ccc([N+](=O)[O-])cc1)c1ccccc1F	?	-6%	?	12%	-1%
CC(=O)c1ccc(-c2cc([C@H]3[C@H]4C=CC[C@@H](C)[C@@H]4C(=O)N3Cc3ccccc3)ccc2F)cc1	-6%	-3%	11µM*	-15%	3%
CC1CCCCN1C(=O)COC(=O)Cc1c[nH]c2ccccc12 (configuration not stated)	10%	/	-23%	13%	5%
O=[N+]([O-])c1ccc(/C=C/c2ccncc2)cc1	-16%	1%	19%	10µM*	-5%
COC(=O)c1ccc(OCC(=O)c2ccccc2)cc1	9%	-3%	-10%	11µM*	1%
O=C(NCC1CC1)Nc1ccc(Cl)cc1	-9%	5%	2%	10µM*	-2%
Cc1ccc(C(=O)CSc2cc(C)nc(SCC(=O)c3ccccc3)n2)cc1	-2%	3%	?	-40%	2%
CC(C)Oc1ccc(C(=O)Nc2nc3ccccc3[nH]2)cc1	-2%	-8%	1.1µM*	?	1%
CS(=O)(=O)c1ccc2nc(NC(=O)c3cccc([N+](=O)[O-])c3)sc2c1	-4%	2%	12%	5.6µM*	3%
CCCCc1ccc(NC(=O)COc2ccc(C(=O)Nc3ccccc3OCC)cc2)cc1	21%	-5%	21%	-42%	-5%
COc1ccc(CCN(C)C2CCCN(C(=O)Cn3cnnn3)C2)cc1OC (configuration not stated)	-9%	-1%	0%	-1%	22%
Cc1cccc(Nc2nnc(SCC(=O)NC3CCCc4ccccc43)s2)c1C (configuration not stated)	-19%	?	8.9µM*	-71%	5%
SMILES	GLP1R cytotox	Mito fusion yeast	GLP-1R inv ag	BRCA1 expr act	GLP-1R agonist
CCN(CC)CCNC(=O)c1ccc(NC(=O)c2cccc(S(=O)(=O)N3c4ccccc4CC3C)c2)cc1 (configuration not stated)	?	0%	5.6µM*	-44%	24%
NC(=O)COC(=O)CNC(=O)c1cc(Cl)cc([N+](=O)[O-])c1	5%	-2%	12%	3%	4%
O=C(Cc1ccccc1)Nc1ccccc1Sc1ccccc1	31%	10%	11µM*	-18%	3%
CC1=C(C)/C(=N\OS(=O)(=O)c2ccc(C)cc2)C=CC1=O	-13%	-1%	?	-84%	-36%
CC(=O)N(C(C)=O)c1nc(-c2ccccc2)cn1/N=C/c1ccccc1	?	3%	7.9µM*	-70%	1%
C=CS(=O)(=O)N(Cc1ccc(Cl)c(Cl)c1)C[C@@H](O)CO	?	/	6.3µM*	-50%	3%
O=C(Nc1ccc(Br)cn1)c1cccc(S(=O)(=O)N2CCCC2)c1	4%	/	?	-3%	15%
Nc1cccc(CCc2nc3cc4ccccc4cc3[nH]2)c1	?	20µM*	?	-26%	13%
Cc1cccc(CN2C(=O)N/C(=C/c3cc(C)n(-c4cc(C)ccn4)c3C)C2=O)c1	-6%	-4%	10µM*	-85%	-8%
O=C(NCCCN1CCOCC1)c1sc2ccccc2c1Cl	6%	0%	20%	11µM*	0%
O=C(CSc1nc2ccccc2o1)Nc1ccccc1N1CCCCCC1	2%	0%	0%	-2%	8%
O=C(c1cccs1)N1CCN=C1SCc1ccc(F)cc1	-5%	-3%	19%	-3%	12%
N#CC(c1cccc([N+](=O)[O-])c1)C(CC(=O)c1ccccc1)c1ccccc1 (configuration not stated)	11%	/	?	-18%	-1%
COC(=O)C1=C(C)N(Cc2ccc(C)cc2)C(=O)/C1=C\c1ccc(O)c(OC)c1	3%	1%	-19%	-20%	-15%
CCCC(c1nnnn1CC1CCCO1)N1CCN(c2cc(Cl)ccc2C)CC1 (configuration not stated)	-12%	0%	8.9µM*	-68%	20%
CCOc1ccc(Nc2nc(N)c3ccccc3n2)cc1	-32%	-15%	2.2µM*	?	-5%
O=C(CCCCCNC(=O)N1CCn2c1nc1ccccc12)N[C@@H](Cc1ccccc1)C(=O)O	1%	-3%	9%	16%	-2%
Cc1ccc(C(=O)N2CCc3cc4c(cc3C2C)OCCCO4)cc1 (configuration not stated)	-21%	13%	11µM*	-15%	-1%
CC1CCN(C(=O)c2ccc3ccccc3c2)CC1	-8%	-1%	?	2.5µM*	2%
Cc1ccc(C(=O)NC2CCCCCCC2)c(Cl)c1	6%	3%	4µM*	25%	0%

Screening results as filed in PubChem BioAssay.
